Measurements taken from PubChem BioAssay (NCATS).
Results filed as inconclusive are left out. The source made the active and inactive calls. Calls come from the whole dose curve; as a rule, active = well fitted curve in the direction sought with a large enough effect; inconclusive = small, poorly fitted or top-dose-only effect, or another doubt; inactive = no such curve, though single readings can be large; an effect the other way counts as inactive or inconclusive. Numbered stars: 1 amine (or outer) side, 2 acyl side, 3 side chain; on linkers, the order of the positions; unused ones are H or OH. Bridge positions count the residues as written; N and C are the ends. Square brackets hold non-standard residues; d marks the D form. Peptide text beside a SMILES is read from it. * marks the point of attachment. ξ: configuration not given here. ΔAla(Z-3-ureido) = NC(=O)N/C=C(\N)C(=O)O; X2 = NC1=NC(O)CC(C(N[*:1])C(=O)[*:2])N1; ξβ3hOrn = NCCCC(N)CC(=O)*; Dap = NC[CH](N)C(=O)O

Experiments:
3D7 = assay: qHTS profiling for inhibitors of Plasmodium falciparum proliferation (AID 504749); note: nearly all actives have a fitted effect of over 60% in size; details: P. falciparum in erythrocytes, SYBR Green DNA, 72 h; series mostly up to 28.7 µM
Method in brief: (§1)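 Readout was DNA-dye fluorescence from lysed cultures, ex 485/em 535 nm. Parasitized red cells had grown 72 h with compound; data scaled between 0.29 uM artemisinin and DMSO wells and corrected using vehicle-only plates.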

AS120 = assay: as above; details: P. falciparum in erythrocytes, SYBR Green DNA, 72 h; series mostly up to 28.7 µM
Method in brief: as §1

CP191 = assay: as above; details: P. falciparum in erythrocytes, SYBR Green DNA, 72 h; series mostly up to 28.7 µM
Method in brief: as §1

CP211 = assay: as above; details: P. falciparum in erythrocytes, SYBR Green DNA, 72 h; series mostly up to 28.7 µM
Method in brief: as §1

CP247 = assay: as above; details: P. falciparum in erythrocytes, SYBR Green DNA, 72 h; series mostly up to 28.7 µM
Method in brief: as §1

CP250 = assay: as above; details: P. falciparum in erythrocytes, SYBR Green DNA, 72 h; series mostly up to 28.7 µM
Method in brief: as §1

CP262 = assay: as above; details: P. falciparum in erythrocytes, SYBR Green DNA, 72 h; series mostly up to 28.7 µM
Method in brief: as §1

CP297 = assay: as above; details: P. falciparum in erythrocytes, SYBR Green DNA, 72 h; series mostly up to 28.7 µM
Method in brief: as §1

CP335 = assay: as above; details: P. falciparum in erythrocytes, SYBR Green DNA, 72 h; series mostly up to 28.7 µM
Method in brief: as §1

Dd2 = assay: as above; details: P. falciparum in erythrocytes, SYBR Green DNA, 72 h; series mostly up to 28.7 µM
Method in brief: as §1

ECU = assay: as above; details: P. falciparum in erythrocytes, SYBR Green DNA, 72 h; series mostly up to 28.7 µM
Method in brief: as §1

N140 = assay: as above; details: P. falciparum in erythrocytes, SYBR Green DNA, 72 h; series mostly up to 28.7 µM
Method in brief: as §1

P93_24 = assay: as above; details: P. falciparum in erythrocytes, SYBR Green DNA, 72 h; series mostly up to 28.7 µM
Method in brief: as §1

PAD = assay: as above; details: P. falciparum in erythrocytes, SYBR Green DNA, 72 h; series mostly up to 28.7 µM
Method in brief: as §1

TAB113 = assay: as above; details: P. falciparum in erythrocytes, SYBR Green DNA, 72 h; series mostly up to 28.7 µM
Method in brief: as §1

TAB165 = assay: as above; details: P. falciparum in erythrocytes, SYBR Green DNA, 72 h; series mostly up to 28.7 µM
Method in brief: as §1

ATS95 = assay: as above; details: P. falciparum in erythrocytes, SYBR Green DNA, 72 h; series mostly up to 28.7 µM
Method in brief: as §1

[1] = biological target: Cytochrome P450 3A4 (Homo sapiens) (UniProt P08684); assay: qHTS Assay for Activators of Cytochrome P450 3A4 (AID 885); note: nearly all actives have a fitted effect of over 65% in size
Chain of Cytochrome P450 3A4 (Homo sapiens) (P08684 whole entry, looked up): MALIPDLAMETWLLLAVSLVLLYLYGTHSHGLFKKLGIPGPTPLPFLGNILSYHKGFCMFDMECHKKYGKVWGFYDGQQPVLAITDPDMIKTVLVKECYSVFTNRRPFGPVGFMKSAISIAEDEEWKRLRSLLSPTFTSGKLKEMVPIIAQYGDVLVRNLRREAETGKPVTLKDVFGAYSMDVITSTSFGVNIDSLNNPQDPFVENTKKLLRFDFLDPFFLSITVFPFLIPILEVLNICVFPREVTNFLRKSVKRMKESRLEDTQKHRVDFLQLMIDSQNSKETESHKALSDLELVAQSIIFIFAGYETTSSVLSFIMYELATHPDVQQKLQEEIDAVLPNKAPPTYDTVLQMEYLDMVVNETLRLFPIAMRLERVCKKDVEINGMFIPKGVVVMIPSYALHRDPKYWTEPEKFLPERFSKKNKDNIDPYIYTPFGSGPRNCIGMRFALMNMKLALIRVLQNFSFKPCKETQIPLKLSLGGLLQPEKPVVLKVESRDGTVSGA
Method in brief: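 Signal was normalized against complete inhibition by 57 uM ketoconazole. The reaction used 20nM CYP3A4 with 25uM Luciferin-PPXE, 10-min compound preincubation and a 60-min NADPH-supported step at RT.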

Measured: Potency

NCCCC(N)CC(=O)NC1CNC(=O)C(C2CC(O)N=C(N)N2)NC(=O)/C(=C/NC(N)=O)NC(=O)C(CO)NC(=O)C(CO)NC1=O (stereo not drawn) (ξβ3hOrn-[Dap]SS[ΔAla(Z-3-ureido)][X2]; lactam 1-C; configuration not given here)
inactive: 3D7 | AS120 | CP191 | CP211 | CP247 | CP250 | CP262 | CP297 | CP335 | Dd2 | ECU | N140 | P93_24 | PAD | TAB113 | TAB165

O=C(O)c1ccccc1-c1c2cc(Br)c(=O)c(Br)c-2oc2c(Br)c(O)c(Br)cc12
inactive: 3D7 | AS120 | ATS95 | CP191 | CP211 | CP247 | CP250 | CP262 | CP335 | Dd2 | ECU | N140 | P93_24 | PAD | TAB113 | TAB165

CC(=O)OCC1=C(C(=O)O)N2C(=O)C(NC(=O)Cc3ccccc3)C2SC1 (stereo not given)
inactive: 3D7 | AS120 | ATS95 | CP191 | CP211 | CP247 | CP250 | CP262 | CP297 | CP335 | Dd2 | ECU | N140 | P93_24 | PAD | TAB113 | TAB165

CC(C)CC(NC(=O)C(COC(C)(C)C)NC(=O)C(Cc1ccc(O)cc1)NC(=O)C(CO)NC(=O)C(Cc1c[nH]c2ccccc12)NC(=O)C(Cc1cnc[nH]1)NC(=O)C1CCC(=O)N1)C(=O)NC(CCCN=C(N)N)C(=O)N1CCCC1C(=O)NNC(N)=O (stereo not given)
inactive: 3D7 | AS120 | ATS95 | CP191 | CP211 | CP247 | CP250 | CP262 | CP297 | CP335 | Dd2 | ECU | N140 | P93_24 | PAD | TAB165

CCC(Oc1ccccc1)C(=O)NC1C(=O)N2C1SC(C)(C)C2C(=O)O (stereo not given)
inactive: 3D7 | AS120 | ATS95 | CP191 | CP211 | CP247 | CP250 | CP262 | CP297 | CP335 | Dd2 | ECU | N140 | P93_24 | PAD | TAB113 | TAB165

Cc1csc(-c2nc3ccccc3n2C)n1
inactive: [1]

CC(=O)OC1CC(OC(C)=O)[C@]2(C)C(CC(OC(C)=O)[C@@]3(C)C4=CC(=O)OC(c5ccoc5)[C@]4(C)CCC32)C1(C)C (stereo not given in full)
inactive: [1]

COc1cc(OC)c2c(=O)c(-c3ccccc3)coc2c1
inactive: [1]

CC(=O)OC1CC2C(C)(C)C(=O)CC[C@]2(C)C2CC[C@]3(C)C(=CC(=O)OC3c3ccoc3)[C@]12C (stereo not given in full)
inactive: [1]

CCC(=O)O[C@H]1C(O[C@@H]2C(C)[C@H](O[C@H]3C[C@@](C)(OC)C(O)C(C)O3)C(C)C(=O)OC(CC)[C@@](C)(O)C(O)[C@H](C)C(=O)C(C)C[C@]2(C)O)OC(C)CC1N(C)C (stereo not given in full)
inactive: [1]

COc1ccc(-c2cc(=O)c3c(OC(C)=O)cc(OC(C)=O)cc3o2)cc1
inactive: [1]

C=C1CCC2C(CC2(C)C)C(=O)CCC1O (stereo not given)
inactive: [1]

COC(=O)CC1C(C)(C)C(=O)C2CC3C4=CC(=O)OC(c5ccoc5)[C@]4(C)CCC3[C@@]1(C)C2=O (stereo not given in full)
inactive: [1]

COc1ccc2c(=O)c(-c3ccccc3)coc2c1
inactive: [1]

CC1(C)C=Cc2c(cc3occ(-c4ccc5c(c4)OCO5)c(=O)c3c2O)O1
inactive: [1]

COc1c2ccoc2c(OC)c2oc(=O)ccc12
inactive: [1]

COc1c2ccoc2cc2oc(C)cc(=O)c12
inactive: [1]

NC(Cc1cnc[nH]1)C(=O)Nc1ccc2ccccc2c1 (stereo not given)
inactive: [1]
